A selection: hits, their analogues and other compounds. The true share with any hit is near 21%.
Pf growth 96h: P. falciparum growth inhibition at 96 hours | P. falciparum luciferase reporter growth, 96 h | Potency, µM (titrated, usually from 28.7 µM), for inactives: top-dose activity change, negative = inhibition, usual class: inhibitors | hit rate 6.9% among 320,000 | AID 504834; also: potency is read from the fitted curve at half-maximal effect; % is scaled to controls: 0 for no effect and ±100 for the full control effect
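P. falciparum expressing integrated firefly luciferase, in erythrocytes at 2% hematocrit, 0.05% parasitemia, incubated with compounds 96 h at 37 C, 5% CO2. Growth inhibition read as loss of luminescence; two-generation exposure targets delayed-death apicoplast inhibitors.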
Shiga toxin inh: blocks Shiga toxin action in Vero cells; inhibition, % at 38.7 µM; hit rate 9.2% among 290,000; Vero cells, Shiga toxin protein synthesis inhibition reporter; in the data active = inhibition mostly above about 28%, no sharp cut-off; inactive = mostly below about 43%; also: 0% is about no effect
Cycloheximide cs: counter-screen hit for Shiga toxin inhibitors, cycloheximide; cell reporter, cycloheximide protein synthesis inhibition counterscreen; max response, %; hit rate 12% among 300,000; AID 2314; in the data active = max response mostly above about 13%, no sharp cut-off; inactive = mostly below about 14%; also: read at 38.3 µM for the half of the compounds with a filed dose; 0% is about no effect
HCMV antiviral: inhibitors of human cytomegalovirus; HFF cells, HCMV-luciferase reporter, 72 h; active compounds read low; activity change, negative = inhibition, % at 57.5 µM; hit rate 4.5% among 410,000; in the data active = activity change below about -60%; inconclusive = no clear call, values can overlap the other calls; inactive = above about -39%; also: % is scaled to controls: 0 for no effect and ±100 for the full control effect
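HFF cells seeded 16 h at 37C, treated with compounds, infected with luciferase-reporter HCMV at MOI 1 PFU/cell; luciferase read at 72 h post infection, normalized to buffer-only and Salinomycin controls.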
Pf growth 48h: inhibits P. falciparum growth in the first generation, 48 h | P. falciparum luciferase growth in erythrocytes, 48 h | Potency, µM (highest dose often 28.7 µM), for the others: at the top dose activity change, negative = inhibition, most hits filed as inhibitors | hit rate 5.9% among 310,000; also: potency is read from the fitted curve at half-maximal effect; % is scaled to controls: 0 for no effect and ±100 for the full control effect
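Compounds are pin-transferred into medium, infected erythrocytes (2% hematocrit, 0.1% parasitemia final) are added, and plates sit one parasite generation at 37 C in 5% CO2. Detection reagent is then added and luminescence measured.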
HCV inhibitor: blocks hepatitis C virus. AID 651820. Huh7.5.1 HCVcc-Cre infection, luciferase reporter, 44 h. hit rate 3.4% among 340,000. Potency, µM (doses to about 41.8 µM), for inactives: at the top dose activity change, negative = inhibition, usual class: inhibitors; also: potency is read from the fitted curve at half-maximal effect; % is scaled to controls: 0 for no effect and ±100 for the full control effect
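Reporter virus HCVcc-Cre (~0.5 moi) infects cells exposed to compound; seeding density 1,000 cells/well with 4 h settling beforehand. Luminescence, 15 sec read, taken 44 h post-infection following a 15 min RT substrate incubation.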
* marks the source's active call; other numbers are inactive results; ? = inconclusive; . = not tested or not shown; ! = not confirmed by another sample; [ ] = remark or other dose. Unless noted, calls follow the shape of the dose curve; as a rule, active = well fitted inhibition curve with a large enough effect; inconclusive = small, poorly fitted or top-dose-only effect, or another doubt; inactive = no such curve, though single readings can be large or run the other way.

SMILES | Pf growth 96h | Shiga toxin inh | Cycloheximide cs | HCMV antiviral | Pf growth 48h | HCV inhibitor
O=C(O)c1ccc(NC2=C/C(=N/S(=O)(=O)c3cccs3)c3ccccc3C2=O)cc1 | . | . | . | -24 | . | .
O=C(/C=C/c1cccc(C(F)(F)F)c1)Nc1cccc(C(F)(F)F)c1 | ? | 19 | -2 | -99* | 7.4µM* | ?
COc1ccc(N2CCN(CCCNC(=O)c3nnc(Cc4ccc(F)cc4)o3)CC2)cc1 | . | . | . | -23 | . | .
Cc1nn(-c2ccccc2)c(Cl)c1C(=O)NNC(=O)c1ccccc1O | -6% | . | . | 62 | ? | 10µM*
CN(Cc1cc([N+](=O)[O-])c2cccnc2c1O)C1CCCCC1 | 62% | -5 | -3 | . | -20% | 7%
CS(=O)(=O)c1ccc(-c2sc3cc4c(cc3c2C(=O)NN2CCOCC2)OCO4)cc1 | . | . | . | -14 | . | 24%
CCOC(=O)[C@H]1[C@H]2COc3cc(OC)ccc3[C@@H]2N2C(=O)c3ccc(C)cc3NC(=O)[C@@]12C | ? | . | . | -26 | ? | -21%[8.37 µM]
O=C1c2cccc(OCC(=O)N3CCCc4ccccc43)c2CCN1Cc1ccccc1 | ? | 20 | 14* | -15 | ? | ?
O=C(O)C1CSC(c2coc3ccccc3c2=O)N1 (configuration not stated) | ? | 13 | 14* | -12 | -8% | 10%
Cc1cc(CC(C)C)n(-c2nc3ccccc3c(=O)n2OCC(=O)N(C)C)n1 | 0% | 9 | 8 | 0 | -9% | 11%
CC(=O)N1CCCc2cc(S(=O)(=O)NCc3ccc(OC(C)C)cc3)ccc21 | . | . | . | -23 | . | .
COc1ccccc1Oc1c(C)oc2c(CN3CCN(CCO)CC3)c(O)ccc2c1=O | -5% | 21 | -3 | 22 | 22% | 17%
COc1cc(C=NNc2nc3c([nH]2)c(=O)n(C)c(=O)n3C)ccc1O | . | . | . | 11 | . | 1%
CCN(CC(=O)Nc1ccccc1C(F)(F)F)C(=O)c1ccc(N2C(=O)CCC2=O)cc1 | -16% | -9 | -1 | 31 | 11% | .
CCOC(=O)c1sc2nc(C)nc(Nc3ccc(OC)cc3)c2c1C | -1% | 30 | 5 | -67* | -3% | -25%
O=[N+]([O-])c1cccc(CSc2nc3ccccc3[nH]2)c1 | 65% | 38 | 13* | -24 | -38% | -9%
COCCNC(=O)CCC1CCN(Cc2ccc(-c3ccccc3)cc2)CC1 | 0% | -15 | -1 | 56 | 1% | -16%
CC(C)CN(C(=O)c1ccc(=O)n(C)n1)c1nc2ccccc2s1 | 142% | 17 | 15* | 111 | 49% | 0%
Cc1nn(-c2ccc(Cl)cc2)c(=O)c2c(C)noc12 | 20% | 9 | 5 | -17 | -11% | 14%
CCOC(=O)c1cccc(NC(=O)Nc2ccc3c(c2)C(=O)OC3)c1 | 18% | -5 | -1 | ? | -1% | -4%
COc1ccc(NS(=O)(=O)c2cc(NC(=O)c3cccc(OCc4c(C)noc4C)c3)ccc2OC)cc1 | 6.6µM* | -7 | -1 | -65* | 9.3µM* | ?
CCCN1C(=O)S/C(=C\c2ccc(N3CCOCC3)cc2C)C1=O | 157% | 64* | 34* | . | 167% | .
CCOC(=O)[C@H]1[C@H]2COc3cc(OC)ccc3[C@@H]2N2C(=O)c3cc(F)c(F)cc3NC(=O)[C@@]12C | 13µM* | . | . | -9 | ? | -12%
COCCCNC(=S)N1CCN(c2ccccc2)CC1 | 20% | 9 | -4 | ? | 0% | 1%
CC(C)NS(=O)(=O)c1ccc(NC(=O)NC2CCCCC2)cc1 | ? | 20 | 14* | 21 | -7% | -1%
SMILES | Pf growth 96h | Shiga toxin inh | Cycloheximide cs | HCMV antiviral | Pf growth 48h | HCV inhibitor
CCOC(=O)C(C(=O)OCC)c1c([N+](=O)[O-])c(=O)n2c3c(cccc13)CCC2 | 12% | -3 | -4 | -26 | 8% | -24%
O=C(CSCc1c(F)cccc1Cl)NCc1ccco1 | 61% | 24 | 26* | -5 | ? | 2%
COc1cc(NC2c3ccccc3C(=O)N2c2cc(C)ccn2)cc(OC)c1OC (configuration not stated) | ? | 58* | 23* | -21 | . | 8%
O=S(=O)(/C=C/c1ccccc1)N1CCN(c2nc(-c3ccccc3)nc3ccccc23)CC1 | 12µM* | -8 | 5 | 0 | ? | ?
O=c1c2ccccc2nc(-c2ccc(Cl)c(Cl)c2)n1O | 14% | -1 | -1 | -63* | . | -4%
CN1CCN(C(=S)c2ccc(N(C)C)cc2)CC1 | . | -1 | 6 | -108* | 33% | -6%
Cc1cccc(NC(=O)CSc2nc3ccccc3c3nc(CCn4cncc4C)nn23)c1 | . | . | . | -39 | . | .
O=C(N[C@H]1CC[C@@]23CCCN2C(=O)CCC[C@H]3[C@H]1Cc1ccccc1)c1ccc(C(F)(F)F)cc1 | . | . | . | -1 | . | .
Cc1ccc(-c2csc(NC(=S)NC(=O)/C=C/c3ccco3)n2)cc1 | 23% | 33 | 12 | -37 | 47% | 13µM*
Cc1cccc(NC(=O)c2ccc(F)c(S(=O)(=O)NCc3ccc4c(c3)OCO4)c2)c1 | . | . | . | 27 | . | .
Cc1ccoc1C(=O)Nc1cccc2ccccc12 | 43% | 24 | 31* | 93 | 0% | 8%
CCc1ccc(-n2c(SCC(=O)Nc3cccc(S(=O)(=O)NC4=NCCCCC4)c3)nc3ccccc3c2=O)cc1 | ? | -21 | -2 | -26 | ? | ?
CSCC[C@H](NC(=O)[C@H](Cc1ccccc1)NC(=O)[C@H](Cc1cnc[nH]1)NC(=O)CNC(=O)[C@@H](NC(=O)[C@H](C)NC(=O)[C@H](Cc1c[nH]c2ccccc12)NC(=O)[C@H](CC(C)C)NC(=O)[C@H](CC(N)=O)NC(=O)CN)[C@@H](C)O)C(N)=O | . | -4 | -6 | . | . | .
COc1ccc(OCc2nc3c4c(-c5ccc(OC)cc5)c(-c5ccc(OC)cc5)oc4ncn3n2)cc1 | . | . | . | 3 | . | .
CCCCOc1ccc(/C=N/NC(=S)Nc2cccc(C)c2C)cc1 | . | -21 | 9 | 6 | ? | 16%
CC(=O)Nc1ccc(S(=O)(=O)N(C)CC(=O)OCC(=O)N(C)C2CCS(=O)(=O)C2)cc1 (configuration not stated) | ? | . | . | -23 | 0% | -1%
C[C@@H]1CN([C@@H](C)CO)C(=O)CCCn2cc(nn2)CO[C@H]1CN(C)C(=O)c1ccncc1 | . | . | . | -5 | . | .
Cc1ccc(C(=O)CCC(=O)NNC(=O)c2ccccc2O)cc1 | -10% | . | . | 52 | ? | 1%
COc1ccccc1NC(=O)C(=O)NCC1COc2ccccc2O1 (configuration not stated) | 7% | 14 | 23* | -32 | 14% | -8%
COc1ccc(/C=C/C(=O)OCC(=O)NC(=O)NC(C)(C)C)cc1 | 9% | 65 | -3 | -12 | 8% | 2%
CC(C(=O)O)N1C(=O)c2ccccc2C1=O (configuration not stated) | -2% | -1 | -3 | -99* | . | 6%
COc1cccc(-c2nc(S(=O)(=O)c3ccccc3)c(NCc3ccccc3)o2)c1 | . | . | . | -3 | . | .
